From PubChem
This is a sample that favours compounds with a hit; in the whole collection about 22% have one here.
CYP2C19 act = increases human CYP2C19 enzyme activity. AID 1025. recombinant CYP2C19, luciferin-H EGE luminescence; active compounds read high; 0 = fully inhibited enzyme, 1 = untreated enzyme. 96,000 tested, under 10 active. activation factor at 5 µM. P33261;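 active = activation factor of at least 2 at 5 µM in the primary screen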
Target sequence (P33261 whole entry, looked up): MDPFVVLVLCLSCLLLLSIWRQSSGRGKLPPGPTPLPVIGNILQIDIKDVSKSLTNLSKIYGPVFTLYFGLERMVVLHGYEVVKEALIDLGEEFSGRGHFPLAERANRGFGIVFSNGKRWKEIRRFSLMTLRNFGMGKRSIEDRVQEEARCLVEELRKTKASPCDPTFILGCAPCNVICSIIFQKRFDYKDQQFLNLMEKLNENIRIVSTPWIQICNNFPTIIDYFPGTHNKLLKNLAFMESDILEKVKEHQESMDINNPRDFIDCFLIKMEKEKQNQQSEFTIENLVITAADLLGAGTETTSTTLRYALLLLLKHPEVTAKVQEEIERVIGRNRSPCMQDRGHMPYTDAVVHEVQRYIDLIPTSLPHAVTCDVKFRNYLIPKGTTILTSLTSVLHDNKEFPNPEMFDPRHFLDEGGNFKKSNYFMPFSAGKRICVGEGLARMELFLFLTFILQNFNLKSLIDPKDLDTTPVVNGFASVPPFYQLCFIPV
E-sel TNF inh = blocks E-selectin expression induced by TNF alpha; inhibition, % at 2 µM; HUVEC TNFa-induced E-selectin immunofluorescence, high content; actives 0.71% (n = 120,000); AID 1246;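 active = inhibition above the batch mean plus 3 SD, and confirmed as a hit on visual image review, cut at about 43% in these data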
CYP2C19 inhib = inhibitors of human CYP2C19 | actives 21% (n = 96,000) | AID 778 | inhibition, % at 5 µM | P33261 | CYP2C19 Supersomes, luciferin-H EGE luminescence, 30 min;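 active = CYP2C19 inhibition above a set limit at 5 µM in the primary screen, cut at about 50% in these data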
cytoskel mod = modifiers of cytoskeleton assembly; inhibition, % at 2 µM; HUVEC TNFa F-actin phalloidin imaging, high content; actives 0.18% (n = 91,000);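 active = inhibition above the batch mean plus 3 SD and confirmed as a hit by visual image inspection, cut at about 30% in these data, passing the limit was not always enough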
CYP2C9 act = activators of human CYP2C9. actives 1.4% (n = 96,000). activation factor at 5 µM. recombinant CYP2C9, luciferin-H conversion, luminescence; active compounds read high; factor 1 = untreated enzyme, 0 = blocked. P11712;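 active = activation factor of 2 or more for CYP2C9 at a 5 µM dose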
CYP2C9 inhib = inhibitors of human CYP2C9; P11712; CYP2C9 Supersomes, luciferin-H conversion, luminescence; inhibition, % at 5 µM; actives 20% (n = 96,000); AID 777;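 active = blocking of liver enzyme CYP2C9 beyond about 50% at 5 µM, limit read from the data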
Large screens that a line does not name were inactive.

COc1ccc(C2(CNC(=O)/C=C/c3ccco3)CCCC2)cc1OC	CYP2C9 inhib 53
CCOCCCn1c(SCc2nc3ccccc3s2)nc2ccccc2c1=O	none (no result: CYP2C19 act, CYP2C19 inhib, cytoskel mod, CYP2C9 act, CYP2C9 inhib)
COCCCNC(=O)CCNS(=O)(=O)c1ccc(C)cc1	none
COC(=O)C1=C(C)NC(C)=C(C(=O)OC)C1/C=C/c1ccccc1	CYP2C9 inhib 55.2
O=S(=O)(NCC(Nc1ccc(Cl)cc1)c1ccccc1)c1ccc(Cl)cc1 (stereo not given)	none (no result: CYP2C19 act, CYP2C19 inhib, cytoskel mod, CYP2C9 act, CYP2C9 inhib)
CC(C(=O)N=c1sc2ccccc2n1C)N1C(=O)C2CC=CCC2C1=O (stereo not given)	CYP2C19 inhib 80, CYP2C9 inhib 58
COc1ccc(S(=O)(=O)N2CCC[C@H]2C(=O)NC2=NCCS2)cc1	none
O=[N+]([O-])c1cc(-c2cnc3ccccc3n2)ccc1Oc1ccc(Br)cc1	none
COc1ccc(O)c(CN2CCN(CCc3ccccc3)C(CCO)C2)c1 (stereo not given)	none (no result: CYP2C19 act, CYP2C19 inhib, cytoskel mod, CYP2C9 act, CYP2C9 inhib)
NNc1nnc(-c2ccccc2)c(-c2ccccc2)n1	CYP2C19 inhib 88, CYP2C9 inhib 79
O=C1c2cccnc2C(Nc2ccccc2)N1Cc1ccco1 (stereo not given)	none (no result: E-sel TNF inh)
CCOC(=O)N1CCN(C(=O)Nc2cccc(Cl)c2)CC1	CYP2C19 inhib 61 (no result: E-sel TNF inh)
COc1ccc(CN2CC(C(=O)NCc3ccccn3)CC2=O)cc1 (stereo not given)	none
Cc1ccc2cccc(OCC(=O)N3CCc4ccccc43)c2n1	none (no result: CYP2C19 act, CYP2C19 inhib, cytoskel mod, CYP2C9 act, CYP2C9 inhib)
CNC(=O)C1CC(=O)N(Cc2ccccc2)C(=Nc2ccc(OC)cc2)S1 (stereo not given)	none (no result: E-sel TNF inh)
Cn1ccnc1Sc1ccc(/C=N/NC(=O)c2ccccc2O)cc1[N+](=O)[O-]	none (no result: CYP2C19 act, CYP2C19 inhib, cytoskel mod, CYP2C9 act, CYP2C9 inhib)
CCCCCCn1c(N2CCC(C)CC2)nc2c1c(=O)[nH]c(=O)n2C	none
C=CCN1CC(c2nc3ccccc3n2Cc2cccc3ccccc23)CC1=O (stereo not given)	CYP2C9 inhib 60
COc1ccccc1NCC(=O)NNC(C)C(=O)Nc1cccc(Cl)c1 (stereo not given)	none (no result: CYP2C19 act, CYP2C19 inhib, cytoskel mod, CYP2C9 act, CYP2C9 inhib)
CS(=O)(=O)N(CC(=O)N1CCN(c2ccccc2)CC1)Cc1ccc(Cl)cc1	none
COc1ccccc1NC(=O)N1CCN(c2ncccn2)CC1	CYP2C9 act 2.4
COC(=O)c1ccc(Cl)c(NC(=O)CN(c2ccc3c(c2)OCO3)S(C)(=O)=O)c1	CYP2C19 inhib 89.7, CYP2C9 inhib 86.8
CCOC(=O)c1cc(-c2ccc(/C=N\n3cnnc3)o2)ccc1Cl	CYP2C9 inhib 66
O=C(CN(Cc1ccccc1F)S(=O)(=O)c1ccc(Cl)cc1)NCCCO	CYP2C19 inhib 54.4
Cc1ccc2cc(CNC(C)(C)C)c(=O)[nH]c2c1	none
O=C(CCOc1ccccc1)Nc1ccc(S(=O)(=O)N2CCCC2)cc1	CYP2C19 inhib 50, CYP2C9 inhib 86
O=S1(=O)c2cccc3cccc(c23)N1Cc1nnc(-c2ccccc2Br)o1	CYP2C19 inhib 93
Cc1ccc(C2NC(=O)Cc3ccccc32)cc1 (stereo not given)	CYP2C19 inhib 65 (no result: cytoskel mod)
Cc1ccc(CN(C(=O)c2c(F)cccc2F)C2CC(C)(C)NC(C)(C)C2)o1	none (no result: cytoskel mod)
Cc1cccc(N2CCN(C(=O)CCCn3c(=S)[nH]c4cc5c(cc4c3=O)OCO5)CC2)c1C	CYP2C9 inhib 59
CCOC(=O)c1cnc(SCc2nc(N)nc(Nc3ccc(C)cc3)n2)nc1N	CYP2C19 inhib 54, CYP2C9 inhib 54
OCCOCCn1c(-c2ccccc2)nc(=S)c2c1CCCC2	none (no result: E-sel TNF inh)
Cc1onc(-c2ccccc2)c1C(=O)NC(=S)Nc1sc2c(c1C#N)CCC(C)C2 (stereo not given)	none (no result: CYP2C19 act, CYP2C19 inhib, cytoskel mod, CYP2C9 act, CYP2C9 inhib)
Clc1ccccc1-c1nnc2sc(CCc3ccccc3)nn12	CYP2C19 inhib 88, CYP2C9 inhib 53
O=C(NCc1cccs1)c1ccccc1F	none (no result: CYP2C19 act, CYP2C19 inhib, CYP2C9 act, CYP2C9 inhib)
CC(=O)Nc1ccc(S(=O)(=O)N2CCN(C(=O)Cc3ccccc3)CC2)cc1	none (no result: CYP2C19 act, CYP2C19 inhib, CYP2C9 act, CYP2C9 inhib)
COC(=O)c1c[nH]n2c(=O)c(Cl)c(C)nc12	none (no result: CYP2C19 act, CYP2C19 inhib, cytoskel mod, CYP2C9 act, CYP2C9 inhib)
COc1ccc(C2N(C(=O)c3ccccc3)CCN2C(=O)c2ccccc2)cc1	CYP2C19 inhib 69
COc1ccc(OC)c(NC(=O)c2ccc(S(=O)(=O)N3CCN(C)CC3)cc2)c1	none
CC(C)(C)OC(=O)N1CC=C2C(C#N)=C(N)C(C#N)(C#N)C(c3cccs3)C2C1 (stereo not given)	CYP2C9 inhib 60 (no result: E-sel TNF inh, cytoskel mod)
COc1nc(N(c2ccccc2)c2ccccc2)nc(-n2ccnc2)n1	CYP2C19 inhib 85.7, CYP2C9 inhib 63.6
Cc1ccc2[nH]c(=O)c(CN(Cc3ccccc3Cl)C(=O)N3CCOCC3)cc2c1	CYP2C19 inhib 82.4, CYP2C9 inhib 71.7
CCOc1ccc(/C=C2\N=C(c3cccs3)OC2=O)cc1OC	none (no result: CYP2C19 act, CYP2C19 inhib, cytoskel mod, CYP2C9 act, CYP2C9 inhib)
CCCOc1ccc(C(C)=O)cc1CC(C(N)=O)C(N)=O	none
O=C(Cn1nc(C(F)(F)F)c2c1CCCC2)NC1CCCC1	none
O=C(Cc1c(F)cccc1Cl)c1ccc(O)cc1O	none (no result: E-sel TNF inh)
Cc1ccccc1Nc1nc(N)nc(CSc2nc3ccccc3c(=O)n2C)n1	CYP2C19 inhib 68.0, CYP2C9 inhib 81.9
Cc1ccc(/C=C2\CCC3=C2OC(N)=C(C#N)C3c2ccc(C)cc2)cc1 (stereo not given)	CYP2C9 inhib 56
Cc1ccc(NCc2nnc3n2CCCCC3)cc1	CYP2C19 inhib 75.1 (no result: E-sel TNF inh, cytoskel mod)
CC1(C(=O)NC2CCCCCC2)CCC(=O)N1Cc1ccc2c(c1)OCO2 (stereo not given)	none
O=C(c1ccc(-c2ccc(Cl)cc2)o1)N1CCN(c2ccc([N+](=O)[O-])cc2Cl)CC1	CYP2C19 inhib 69.8, CYP2C9 inhib 91.8
COc1cccc(-c2nnc(SCC(N)=O)n2-c2ccc(Cl)cc2)c1	none
COc1ccc(-n2c(Cc3cccn3C)nnc2SCC(=O)Nc2ccc(F)cc2F)cc1	CYP2C9 inhib 55 (no result: cytoskel mod)
CC(=O)Nc1ccc(S(=O)(=O)N2CCCN(S(=O)(=O)c3ccc(C)cc3)CC2)cc1	none
CC1(c2ccc3ccccc3c2)NC(=O)N(CC(=O)NCc2cccs2)C1=O (stereo not given)	none (no result: CYP2C19 act, CYP2C19 inhib, cytoskel mod, CYP2C9 act, CYP2C9 inhib)
Cc1cc(NC(=O)c2cccs2)n(-c2ccccc2)n1	CYP2C19 inhib 70 (no result: cytoskel mod)
Cc1ccc(NC(=O)CN(C)C(=O)COc2ccc(C(=O)c3ccc(F)cc3)cc2)cc1	none (no result: CYP2C19 act, CYP2C19 inhib, cytoskel mod, CYP2C9 act, CYP2C9 inhib)
N#CC(C(=O)NCc1ccco1)c1nc2ccccc2nc1N1CCOCC1 (stereo not given)	CYP2C19 inhib 79, CYP2C9 inhib 88
COc1ccc(NC(=O)CCc2nc(-c3ccccc3F)no2)cc1	CYP2C19 inhib 78, CYP2C9 inhib 69
COc1ccccc1OCCn1c(=O)sc2ccccc21	CYP2C19 inhib 68, CYP2C9 inhib 66
